In the library only some 20% were active in any assay of this set; here they are far more common.
Pf growth 48h: P. falciparum growth inhibition at 48 hours (one generation); P. falciparum luciferase growth in erythrocytes, 48 h; Potency, µM (series often up to 28.7 µM), for inactives: top-dose activity change, negative = inhibition, actives largely listed as inhibitors; actives 5.9% (n = 310,000); AID 504832; also: potency is read from the fitted curve at half-maximal effect; % is scaled to controls: 0 for no effect and ±100 for the full control effect
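Erythrocytes infected with P. falciparum carrying an integrated firefly luciferase reporter (2% hematocrit, 0.1% parasitemia final) were exposed to compounds in RPMI 1640 with 0.5% Albumax at 37 C, 5% CO2. Growth inhibition was scored as reduced luminescence.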
Pf growth 96h: P. falciparum growth inhibition at 96 hours; actives 6.9% (n = 320,000); P. falciparum luciferase reporter growth, 96 h; Potency, µM (highest dose often 28.7 µM), inactives show at the highest dose activity change, negative = inhibition, actives largely listed as inhibitors; AID 504834; also: potency is read from the fitted curve at half-maximal effect; % is scaled to controls: 0 for no effect and ±100 for the full control effect
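Erythrocytes infected with luciferase-expressing P. falciparum were dispensed at 2% hematocrit and 0.05% parasitemia (final), then incubated with compounds 96 hours at 37 C in 5% CO2. Luminescence after detection reagent addition reported growth.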
HCMV inh: blocks human cytomegalovirus replication | HFF cells, HCMV-luciferase reporter, 72 h; stronger effect = lower value | activity change, negative = inhibition, % at 57.5 µM | actives 4.5% (n = 410,000); in the data active = activity change below about -60%; inconclusive = no clear call, values can overlap the other calls; inactive = above about -39%; also: % is scaled to controls: 0 for no effect and ±100 for the full control effect
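Luciferase read-out from HCMV-luciferase-infected HFFs (MOI 1 PFU/cell) 72 h post infection at 37C; compounds added after 16 h cell attachment; activity normalized between buffer-only basal and Salinomycin (10uM) inhibitor controls.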
Cycloheximide cs: counter-screen for Shiga toxin inhibitors: cycloheximide protein synthesis inhibition; cell reporter, cycloheximide protein synthesis inhibition counterscreen; max response, %; actives 12% (n = 300,000); AID 2314; in the data active = max response mostly above about 13%, no sharp cut-off; inactive = mostly below about 14%; also: read at 38.3 µM for the half of the compounds with a filed dose; 0% is about no effect
Shiga toxin inh: inhibitors of Shiga toxin in Vero cells; actives 9.2% (n = 290,000); AID 2315; inhibition, % at 38.7 µM; Vero cells, Shiga toxin protein synthesis inhibition reporter; in the data active = inhibition mostly above about 28%, no sharp cut-off; inactive = mostly below about 43%; also: 0% is about no effect
Active calls of the source: *; ? = inconclusive; . = not tested or not shown; ! = not active in a repeat; [ ] = another dose, or the depositor's remark. Unless noted, calls follow the shape of the dose curve; as a rule, active = well fitted inhibition curve with a large enough effect; inconclusive = small, poorly fitted or top-dose-only effect, or another doubt; inactive = no such curve, though single readings can be large or run the other way.

SMILES	Pf growth 48h	Pf growth 96h	HCMV inh	Cycloheximide cs	Shiga toxin inh
Cc1cccc(OCC(=O)N/N=C\c2cn(C)c3ccccc23)c1	?	16%	-21	-6	-3
CCN(C(=O)COC(=O)c1cc2c(s1)CCC(C)C2)c1c(N)n(Cc2ccccc2)c(=O)[nH]c1=O (stereo not drawn)	.	.	9	.	.
Fc1ccc(C2=NN(c3ccccc3)C(c3ccco3)C2)cc1 (stereo not drawn)	40%	-27%	-27	12	25
Cc1ccc(NS(=O)(=O)c2cc(C(=O)NCCSc3ccc(C)cc3)ccc2C)cc1	?	12µM*	-98*	9	-10
O=S(=O)(c1ccc(Cl)c(C(F)(F)F)c1)N1CCN(CC(O)COc2ccccc2F)CC1 (stereo not drawn)	?	?	-13	-6	-14
CCN(C[C@H]1N[C@@](CC)(C(=O)OC)[C@H]2C(=O)N(Cc3ccccc3)C(=O)[C@@H]12)C(=O)c1ccc(C)cc1	.	.	-6	.	.
O=C(N=C1N=C2C=CC=CN2Cc2ccccc21)c1ccc(S(=O)(=O)N2CCCC2)cc1	20%	-10%	4	55*	97*
CCCc1ccc(OCC(=O)Nc2sc3c(c2C(=O)OCC)CCC(C(C)(C)C)C3)cc1 (stereo not drawn)	.	.	11	.	.
Cc1ccc(Cn2c(SCC(C)C)nc3c2c(=O)n(C)c(=O)n3C)cc1	3.7µM*	.	13	2	9
O=C(Nc1nc(-c2cccs2)cs1)c1ccco1	423%	249%	23	37*	91*
Cc1nc2ccc(NC(=O)c3ccccc3)cc2c(=O)n1Cc1ccc(F)cc1	.	.	-73*	.	.
O=C(COC(=O)Cc1ccccc1)Nc1ncc(Cl)cc1Cl	.	9%	?	8	-8
COC(=O)CNC(=O)c1cccc(-c2ccc(OC)cc2)c1	66%	2.3µM*	-17	36*	80*
COc1ccc(-c2cc(=O)oc3c4c(ccc23)OCN(Cc2cccc(OC)c2)C4)cc1	.	.	-24	.	.
CC1CCC/C(=N\NC(=O)Nc2ccccc2)C1 (stereo not drawn)	-22%	?	74	27*	53*
O=C(Cc1ccccc1)Nc1sc2c(c1C(=O)Nc1ccc(Cl)cc1)CCCC2	.	.	-18	31*!	38
CCOc1ccc(N2C(=O)c3[nH]nc(-c4ccc(OC)cc4)c3C2c2cccs2)cc1 (stereo not drawn)	.	.	-95*	.	.
O=[N+]([O-])c1ccc(N2CCN(C(=S)NCc3ccc(Cl)cc3)CC2)cc1	?	2%	-90*	0	0
CC(C)c1ccc(-c2noc(SCC(=O)N3CCCCC3C)n2)cc1 (stereo not drawn)	.	.	-3	.	.
CS(=O)(=O)N1c2ccccc2[C@]2(Br)C[C@H]3C(=O)N[C@@H](Cc4ccccc4)C(=O)N3[C@H]12	.	.	-3	.	.
Cc1cccc(N2CCN(C(=O)CNC(=O)c3ccccc3)CC2)c1C	-25%	-25%	?	33*	63*
COc1ccc(CNC(=O)C2Cc3cc(S(=O)(=O)N4CCCC4)ccc3N2C(C)=O)c(OC)c1 (stereo not drawn)	-1%	41%	-20	1	-10
COc1ccccc1-c1noc2nc(Nc3cccc(Cl)c3)ccc12	.	.	18	.	.
O=C(NC1(C(F)(F)F)Oc2ccc(Cl)cc2O1)N1CCC2(CC1)OCCO2 (stereo not drawn)	.	1.9µM*	-6	-2	-6
CCC1(C)Cc2c(sc3nc(NC)n(C)c(=O)c23)CO1 (stereo not drawn)	?	?	-13	67*	27
SMILES	Pf growth 48h	Pf growth 96h	HCMV inh	Cycloheximide cs	Shiga toxin inh
COc1ccc2nc(NC(=O)c3cccc(OCc4c(C)noc4C)c3)sc2c1	-59%	-95%	8	44*	118*
CC1CCCN(c2ccc([N+](=O)[O-])cc2C(=O)c2ccccc2)C1 (stereo not drawn)	?	0%	-74*	1	-12
COc1cc(C(=O)NCCSc2ccc(Cl)cc2)cc(OC)c1OC	?	?	-3	-2	-5
Cc1ccc(C)c(NC(=O)c2ccccc2O)c1	?	?	43	22*	54
CC1(C(=O)NS(=O)(=O)c2ccc(Cl)s2)CCN1C(=O)Cc1ccc(Cl)cc1Cl (stereo not drawn)	.	.	-17	.	.
CCOc1ccc(Br)cc1C(=O)N/N=C/c1c[nH]c2ccccc12	?	8%	13	-4	-3
COc1ccc(-c2cccc(C(=O)NCC(=O)O)c2)cc1	.	6%	34	23*	35*
CCOC(=O)N1CCN(C(=O)CCn2c(=O)[nH]c3ccsc3c2=O)CC1	2%	?	-27	-6	10
O=C(NC(=S)NCC1CCCO1)c1cccs1 (stereo not drawn)	-11%	-1%	-14	12*	26
O=C(Cn1c(=O)c2cccn2c2ccccc21)Nc1cc(F)ccc1F	-3%	-21%	4	-11	-3
Cc1cc([N+](=O)[O-])nn1CC(=O)Nc1ccc(Cl)cn1	-4%	-27%	-60*	-1	-13
O=C(/C=C/c1ccc2c(c1)OCO2)Nc1ccc(Cl)cn1	273%	41%[5.75 µM]	-29	34*	78*
COc1cc(/C=C2/SC(=S)N(CC(=O)O)C2=O)ccc1OCC(=O)Nc1ccc(C)c(C)c1	?	15%	11	-2	-9
COc1ccc(-c2cc(N3CCCC3)n3ncnc3n2)cc1	28%	-9%	-98*	-4	-7
Cc1ccc2oc(-c3ccc(NC(=O)c4ccc5c(c4)OCO5)cc3)nc2c1	73%	29%	-37	37*	58*
COc1ccc(CC(=O)NNC(=O)c2cccnc2)cc1OC	29%	34%	31	-2	-4
CCN(CC)C(=O)c1cccc(-c2ccc(OC)cc2)c1	?	.	-1	25*	49*
COc1ccc(N2C[C@H](CSC)[C@@H](CC(=O)Nc3ccccc3)C2=O)cc1	.	.	3	.	.
CCOc1ccc(N(CC(=O)Nc2cccc(C)c2)S(C)(=O)=O)cc1	44%	?	93	54*	86*
N#Cc1ccc2c(=O)n(-c3ccccc3)sc2c1	.	.	45	.	.
O=C(/C=C/c1ccccc1Cl)Nc1ccc(-c2nnc3n2CCCCC3)cc1	-11%	?	-13	-1	-1
Cc1cc(C(=O)O)c(=O)[nH]c1C	35%	2.6µM*	?	1	-3
COc1ccc2c(CNCCc3cccs3)c(C(=O)O)n(Cc3ccc(F)cc3Cl)c2c1	.	.	14	.	.
Cc1ccc(OCC(=O)Nc2ccccc2C(=O)OCc2cc(=O)n3ccsc3n2)cc1	.	.	68	.	.
C#CCN1C(C)=C(C(=O)OC)C(c2cccc([N+](=O)[O-])c2)C(C(=O)OCC)=C1C (stereo not drawn)	13µM*	?	-29	.	.
SMILES	Pf growth 48h	Pf growth 96h	HCMV inh	Cycloheximide cs	Shiga toxin inh
Fc1cc(Br)ccc1COc1ccc(-c2nnco2)cc1	84%	83%	28	36*	93*
Cc1cccc(C)c1NC(=O)CN(C)C(=O)CC1CC2CCC1C2 (stereo not drawn)	6%	-10%	-10	.	.
CN1C(=O)C(O)(c2sc(N)nc2-c2ccccc2)c2ccccc21 (stereo not drawn)	.	.	25	-1	18
CCOc1ccc(/C=N/NC(=O)c2ccc3nc[nH]c3c2)cc1OC	.	.	-29	.	.
CN(CC(=O)O)Cc1nc2ccccc2[nH]1	.	106%	41	28*	48
O=C(COC(=O)/C=C/c1ccc2c(c1)OCO2)NCc1ccccc1	-15%	35%	-3	.	.
